High-throughput results: PubChem, National Center for Advancing Translational Sciences (NCATS)
FLuc counter – qHTS profiling assay for firefly luciferase inhibitor/activator using purifed enzyme and Km concentrations of substrates (counterscreen for miR-21 project). purified FLuc, Km substrates, luminescence inhibition. Potency, µM (series often up to 57.5 µM), inactives show top-dose activity change, negative = inhibition, most hits filed as inhibitors. 6.9% of 360,000 active. AID 588342, 2011;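 also: plate controls were vehicle for no effect and reference inhibitor for full effect; nearly all actives have a fitted effect of over 55% in size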
Target sequence (P08659 whole entry, looked up): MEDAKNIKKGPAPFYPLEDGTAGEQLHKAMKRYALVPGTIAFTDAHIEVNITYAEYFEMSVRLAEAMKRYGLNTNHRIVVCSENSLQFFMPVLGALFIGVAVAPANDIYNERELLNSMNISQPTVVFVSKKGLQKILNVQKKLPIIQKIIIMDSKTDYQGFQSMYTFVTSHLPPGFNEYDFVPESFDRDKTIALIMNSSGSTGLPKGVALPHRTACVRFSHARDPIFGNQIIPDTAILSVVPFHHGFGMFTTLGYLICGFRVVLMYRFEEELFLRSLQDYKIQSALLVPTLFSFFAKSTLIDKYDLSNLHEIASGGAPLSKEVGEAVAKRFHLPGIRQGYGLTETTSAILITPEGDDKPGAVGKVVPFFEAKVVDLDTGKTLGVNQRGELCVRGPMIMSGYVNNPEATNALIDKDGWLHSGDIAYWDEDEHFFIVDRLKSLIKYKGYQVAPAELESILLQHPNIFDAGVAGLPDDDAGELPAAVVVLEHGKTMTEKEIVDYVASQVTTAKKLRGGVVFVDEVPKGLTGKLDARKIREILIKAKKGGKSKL
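Purified P. pyralis luciferase (10nM final) with 10uM D-luciferin and 10uM ATP (Km levels) in 50mM Tris acetate pH 7.5, 10mM Mg acetate, 0.01% Tween-20, 0.05% BSA; qHTS 6-point titration, ~60 µM downward; luminescence read.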
SMN2 splice enh – qHTS Assay for Enhancers of SMN2 Splice Variant Expression. HEK293 SMN2-luciferase splicing reporter, luminescence, 30-36 h. Potency, µM (doses to about 46.1 µM), for the others: at the top dose activity change, positive = activation, most hits filed as activators. 2.8% of 210,000 active; also: % of control where 0% means no effect; nearly all actives have a fitted effect of over 55% in size
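HEK293 cells carry an SMN2 minigene-luciferase reporter in which exon 7 inclusion puts luciferase in frame. Cells were seeded at 2000 cells/well, attached for 10-12 hours, then exposed to compounds for 30-36 hours at 37C before ONE-Glo luminescence.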
Luc counter – Counterscreen for Luciferase (Kinase-Glo TM) Inhibition | Kinase-Glo luciferase, ATP luminescence, 8 min | Potency, µM (series often up to 38.3 µM), inactives show at the top dose activity change, negative = inhibition, actives largely listed as inhibitors | 0.28% of 200,000 active | AID 1379, 2008 | Luciferin 4-monooxygenase (Photuris pensylvanica), Q27757; also: % is scaled to controls: 0 for no effect and ±100 for the full control effect; nearly all actives have a fitted effect of over 60% in size
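Recombinant Kinase-Glo luciferase, 10 uM ATP (linear range), luciferin; imidazole pH 7.2 / KCl / MgCl2 / Tween / BSA buffer; 8 min RT; luminescence.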
ELG1 genotoxic – qHTS screen for small molecules that induce genotoxicity in human embryonic kidney (HEK293T) cells expressing luciferase-tagged ELG1; HEK293T ELG1-luciferase reporter, luminescence, 16 h; Potency, µM (titrated, usually from 46 µM), inactives show at the highest dose activity change, positive = activation, most hits filed as activators; 1.3% of 330,000 active; also: % of control where 0% means no effect; nearly all actives have a fitted effect of over 60% in size
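After overnight (16 hr) compound treatment at 37 °C, ELG1-luciferase HEK293T cells were lysed with ONE-Glo; luminescence quantified 30 min later at room temperature.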
NPC1 promoter act – qHTS Assay for NPC1 Promoter Activators. AID 485313, 2010. 2.4% of 320,000 active. Huh7 NPC1 promoter luciferase reporter, 24 h. Potency, µM (titrated, usually from 9.22 µM), for the others: at the highest dose activation, actives largely listed as activators; also: % of control where 0% means no effect; nearly all actives have a fitted effect of over 60% in size
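Stably transfected Huh7 (NPC1 promoter→luciferase), 1500 cells/well in Opti-MEM + 10% FBS, 2 h settle, then compound 24 h at 37 °C. Luminescence after 10 min with Amplite reagent.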
Rab9 prom act – qHTS Assay for Rab9 Promoter Activators. Huh7 Rab9 promoter-luciferase reporter, luminescence, 24 h. Potency, µM (highest dose often 9.22 µM), inactives show at the highest dose activation, negative = inhibition, usual class: activators. 2.8% of 320,000 active. AID 485297, 2010; also: % of control where 0% means no effect; nearly all actives have a fitted effect of over 60% in size
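Measured in stably transfected Huh7 cells bearing a Rab9 promoter–luciferase construct: 24 h compound treatment at 37 °C, followed by luminescence detection.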
Starred values were filed as active, the others as inactive; [ ] = another dose, or the depositor's remark. Compounds with a hit are over-represented: about 7.5% of the library has one in this group of screens. Calls follow the shape of the dose curve; as a rule, active = well fitted curve in the direction sought with a large enough effect; inconclusive = small, poorly fitted or top-dose-only effect, or another doubt; inactive = no such curve, though single readings can be large; an effect the other way counts as inactive or inconclusive. Potency is read from the fitted curve at half-maximal effect.

Results for COCCn1c(C)cc(C2=NNC(=Nc3ccccc3)SC2)c1C ?
FLuc counter: 0.76µM*; SMN2 splice enh: inconclusive; Luc counter: -3%; ELG1 genotoxic: inconclusive; NPC1 promoter act: 0.35µM*; Rab9 prom act: 0.4µM*

Results for COc1ccccc1NC(=O)c1cc2c(=O)oc3ccc(C)cc3c2s1 ?
FLuc counter: -1%; SMN2 splice enh: 18%

Results for CC1(C)O[C@H]2C[C@@H]3[C@H]4CCC5=CC(=O)C=C[C@]5(C)[C@@]4(F)[C@@H](O)C[C@]3(C)[C@]2(C(=O)CO)O1 ?
Luc counter: 4%[39.9 µM]

What do the screens show for `O=C(N/N=C/c1ccc(OCc2ccccc2)cc1)c1cccs1`?
FLuc counter: -12%; SMN2 splice enh: 0%; Luc counter: -2%; ELG1 genotoxic: 8%; NPC1 promoter act: inconclusive; Rab9 prom act: inconclusive

Results for CCCN(C(=O)c1c(C)oc2ncn(CC(C)C)c(=O)c12)c1ccccc1C ?
FLuc counter: 0%

Results for Cc1ccsc1/C=C/C(=O)O ?
FLuc counter: 0%; SMN2 splice enh: 16%; Luc counter: 3%; ELG1 genotoxic: 1%; NPC1 promoter act: -2%; Rab9 prom act: 1%

What do the screens show for `CCN1C(=S)SC(=O)C1=C1C=C(C)N(CCO)C(C)=C1`?
FLuc counter: 7.6µM*; SMN2 splice enh: -17%; Luc counter: 7%; ELG1 genotoxic: 5.2µM*; NPC1 promoter act: 1.3µM*; Rab9 prom act: 1.4µM*

What do the screens show for `Cc1c(CC(=O)O)c(=O)oc2cc(OCc3ccc(Br)cc3)ccc12`?
FLuc counter: 11µM*; ELG1 genotoxic: 13%; NPC1 promoter act: 3%; Rab9 prom act: 15%

Results for CN[C@H](C)C(=O)NC[C@H]1O[C@@H](n2cnc3c(N)ncnc32)[C@H](O)[C@@H]1O ?
ELG1 genotoxic: -2%

Results for CCCn1c(=O)c2sccc2n2c(CCCC(=O)NCCc3ccc(Cl)cc3)nnc12 ?
FLuc counter: -1%

Results for CCOC(=O)C1CCCN(C(=O)CC(C)c2ccccc2)C1 (stereo unspecified) ?
FLuc counter: inconclusive; SMN2 splice enh: inconclusive; Luc counter: 5%; ELG1 genotoxic: inconclusive; NPC1 promoter act: 2.8µM*; Rab9 prom act: 2µM*

Results for N=c1oc2cc(O)ccc2cc1C(=O)Nc1nc2ccccc2s1 ?
FLuc counter: 0.19µM*; SMN2 splice enh: 0%; Luc counter: -4%; ELG1 genotoxic: 6.5µM*; NPC1 promoter act: 4µM*; Rab9 prom act: 3.2µM*

How did Cc1cc(C)c2cc(C(=O)Nc3ccccc3)[nH]c2c1 do in these assays?
FLuc counter: inconclusive; ELG1 genotoxic: inconclusive; NPC1 promoter act: 4.5µM*; Rab9 prom act: 3.2µM*

Results for COc1ccc(/C=C2\SC(=S)N(CCCC(=O)Nc3ccccc3C(=O)O)C2=O)cc1OC ?
FLuc counter: 3%; ELG1 genotoxic: -1%; NPC1 promoter act: 6%; Rab9 prom act: 3%

Results for CCOCC(O)CNC(=O)c1ccc2nc(Cc3ccc(OC)c(OC)c3)oc2c1 (stereo unspecified) ?
FLuc counter: -4%; ELG1 genotoxic: 1%; NPC1 promoter act: inconclusive; Rab9 prom act: -3%

How did CCOC(=O)c1ccc2nc(NC(=O)c3ccco3)sc2c1 do in these assays?
FLuc counter: 2.7µM*; SMN2 splice enh: 2.2µM*; Luc counter: -16%; ELG1 genotoxic: inconclusive; NPC1 promoter act: 0.89µM*; Rab9 prom act: 0.71µM*

How did N#Cc1cccc(NC(=O)N2CC[C@@]3(CCCN(C(=O)c4cnccn4)C3)C2)c1 do in these assays?
SMN2 splice enh: -26%; Luc counter: -5%

What do the screens show for `Cc1cc(C(=O)CSc2ccc(Cl)cc2)cc(C)c1OC(=S)N(C)C`?
FLuc counter: 9.5µM*; SMN2 splice enh: -9%; Luc counter: 1%; ELG1 genotoxic: inconclusive; NPC1 promoter act: 2.8µM*; Rab9 prom act: inconclusive

Results for CN1C=CC=C/C1=C1/N=C(c2ccccc2)OC1=O ?
FLuc counter: inconclusive; SMN2 splice enh: inconclusive; Luc counter: 1%; ELG1 genotoxic: 3%; NPC1 promoter act: inconclusive; Rab9 prom act: 3.2µM*

Results for O=C(COc1ccc(F)cc1)Nc1nc2c(s1)CCCC2 ?
FLuc counter: 27µM*; ELG1 genotoxic: inconclusive; NPC1 promoter act: inconclusive; Rab9 prom act: inconclusive

How did CC(=O)Cc1nsc(NC(=O)c2ccc(-c3ccc(Cl)c(Cl)c3)o2)n1 do in these assays?
FLuc counter: 11µM*; SMN2 splice enh: 3%; Luc counter: 3%; ELG1 genotoxic: -3%; NPC1 promoter act: -1%; Rab9 prom act: -2%

How did Cc1ccc(C(=O)/C=C/c2ccc3c(c2)OCO3)o1 do in these assays?
FLuc counter: 2.4µM*; SMN2 splice enh: 3%; Luc counter: -12%; ELG1 genotoxic: 4%; NPC1 promoter act: -5%; Rab9 prom act: 25%

Results for CC(=O)Nc1cccc(C(=O)OCC(=O)c2ccccc2Cl)c1 ?
FLuc counter: inconclusive; SMN2 splice enh: 22%; Luc counter: -5%; ELG1 genotoxic: inconclusive; NPC1 promoter act: 3.5µM*; Rab9 prom act: 0.79µM*

How did O=C(Nc1nnc(SCc2ccc(F)cc2)s1)c1ccc2ncsc2c1 do in these assays?
FLuc counter: inconclusive; SMN2 splice enh: 13µM*; Luc counter: 1%; ELG1 genotoxic: inconclusive; NPC1 promoter act: inconclusive; Rab9 prom act: inconclusive

How did Cn1c(NC(=O)/C=C/c2ccc(Cl)c(Cl)c2)cc(=O)n(C)c1=O do in these assays?
FLuc counter: -19%; SMN2 splice enh: 22%; Luc counter: 1%; ELG1 genotoxic: inconclusive; NPC1 promoter act: 28%; Rab9 prom act: 22%

How did CC(C)Oc1ccc(C(=O)NCCc2csc(-c3cccc(F)c3)n2)cc1 do in these assays?
FLuc counter: 24µM*

What do the screens show for `OB(O)c1ccc(Br)cc1`?
SMN2 splice enh: -2%; Luc counter: -4%

What do the screens show for `Cn1c(-c2ccc3ccccc3n2)nc2cnccc21`?
FLuc counter: 8.5µM*; SMN2 splice enh: 99%; Luc counter: -7%; ELG1 genotoxic: inconclusive; NPC1 promoter act: 4µM*; Rab9 prom act: 2.2µM*

Results for C/C(=C\C(=O)c1ccccc1)NNC(=O)c1ccc(Cl)cc1 ?
FLuc counter: -16%; ELG1 genotoxic: 2%; NPC1 promoter act: -2%; Rab9 prom act: 8%
